Data reported in PubChem BioAssay.
For some assays here: Potency and affinity values are given separately. Active and inactive are the calls of the source. Unless noted, how the calls were made is not given here.

Tests used:
[1] = antimalarial activity against Dd2 strain (AID 2302;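 active means growth inhibition above 50% at the single 2 µM test dose, taken to imply half-maximal potency below 2 µM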;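 further: 0% = DMSO untreated growth and 100% = chloroquine plus artemisinin killed control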); settings: P. falciparum Dd2 in RBCs, LDH growth readout, 72 h; at 2 µM; active compounds read high
[2] = human hepatoma cell viability loss – ATP luminescence, cytotoxicity control for P. falciparum antimalarial project, primary screen (AID 2303;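 active means inhibition above 50%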;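 further: 0% = DMSO wells and 100% = digitonin-killed cells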); settings: HepG2 viability, 24-48 h, at 10 µM, active compounds read high
[3] = biological target: L-lactate dehydrogenase (Plasmodium falciparum (isolate CDC / Honduras)) (UniProt Q27743); experiment: PfLDH activity inhibition – cell lysate, 3D7 strain, counter-screen for P. falciparum growth inhibition project (AID 2304);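 further: 0% = vehicle and 100% = reference inhibitor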; settings: P. falciparum 3D7 crude extract, LDH APAD/NBT absorbance; at 2 µM; active compounds read high
[4] = inhibition of 3D7 malaria parasite growth – strain 3D7 (AID 2306);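 further: 0% = DMSO wells and 100% = chloroquine plus artemisinin control wells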; settings: P. falciparum 3D7 erythrocytic growth, LDH absorbance, 72 h; at 2 µM; active compounds read high
[5] = biological target: Calcium-dependent protein kinase 1 (Plasmodium falciparum (isolate 3D7)) (UniProt P62344); experiment: PfCDPK1 kinase inhibitors, biochemical, TCAMS library (AID 1159585; cut-off not given, nearly all actives have IC50 up to about 0.98 µM;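 further: inhibitors leave more ATP so luminescence rises with inhibition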); settings: recombinant PfCDPK1, Kinase-Glo ATP depletion luminescence
[6] = biological target: Plasmodium falciparum protein kinase 6 (PK6, PF3D7_1337100) (UniProt Q8IDW1); experiment: PfPK6 kinase inhibitors, biochemical, TCAMS library (AID 1159586); settings: recombinant PfPK6, Kinase-Glo ATP depletion luminescence
[7] = biological target: Protein kinase 7 (PK7), Plasmodium falciparum 3D7 (PF3D7_0213400) (UniProt Q7YTF7); experiment: inhibition of Plasmodium PK7 catalytic activity – biochemical, TCAMS antimalarial set, Kinase-Glo luminescence (AID 1159587); settings: recombinant PfPK7, Kinase-Glo ATP depletion luminescence
[8] = biological target: Calcium-dependent protein kinase 4 (Plasmodium falciparum (isolate 3D7)) (UniProt Q8IBS5); experiment: PfCDPK4 kinase inhibitors, biochemical, TCAMS library (AID 1159588; cut-off not given, nearly all actives have IC50 up to about 0.91 µM); settings: recombinant PfCDPK4, Kinase-Glo ATP depletion luminescence
Sequence of Calcium-dependent protein kinase 4 (Plasmodium falciparum (isolate 3D7)) (Q8IBS5 whole entry, looked up): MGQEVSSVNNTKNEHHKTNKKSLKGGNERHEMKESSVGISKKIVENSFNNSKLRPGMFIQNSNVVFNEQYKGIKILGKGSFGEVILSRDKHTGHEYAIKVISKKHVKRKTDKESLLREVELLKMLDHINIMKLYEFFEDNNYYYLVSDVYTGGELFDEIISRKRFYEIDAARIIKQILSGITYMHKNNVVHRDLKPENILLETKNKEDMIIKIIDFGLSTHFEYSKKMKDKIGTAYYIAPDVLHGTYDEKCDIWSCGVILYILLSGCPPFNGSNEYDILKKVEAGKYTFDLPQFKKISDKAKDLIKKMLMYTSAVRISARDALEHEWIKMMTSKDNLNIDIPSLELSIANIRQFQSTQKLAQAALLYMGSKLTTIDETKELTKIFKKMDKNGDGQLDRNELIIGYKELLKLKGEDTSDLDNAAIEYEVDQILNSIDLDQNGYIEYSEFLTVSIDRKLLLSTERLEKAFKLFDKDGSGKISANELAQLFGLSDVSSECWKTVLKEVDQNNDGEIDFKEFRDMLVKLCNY

Sequence of Protein kinase 7 (PK7), Plasmodium falciparum 3D7 (PF3D7_0213400) (Q7YTF7 1-343): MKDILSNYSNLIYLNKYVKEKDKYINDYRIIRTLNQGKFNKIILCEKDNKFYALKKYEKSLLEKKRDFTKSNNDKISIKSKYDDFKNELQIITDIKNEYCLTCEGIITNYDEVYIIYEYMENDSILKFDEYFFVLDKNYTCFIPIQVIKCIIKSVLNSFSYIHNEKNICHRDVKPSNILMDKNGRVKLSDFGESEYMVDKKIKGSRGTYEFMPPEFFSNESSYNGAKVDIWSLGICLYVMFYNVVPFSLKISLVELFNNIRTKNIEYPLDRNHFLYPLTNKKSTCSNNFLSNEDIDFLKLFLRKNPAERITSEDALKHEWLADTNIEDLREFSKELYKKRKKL
Sequence of L-lactate dehydrogenase (Plasmodium falciparum (isolate CDC / Honduras)) (Q27743 whole entry, looked up): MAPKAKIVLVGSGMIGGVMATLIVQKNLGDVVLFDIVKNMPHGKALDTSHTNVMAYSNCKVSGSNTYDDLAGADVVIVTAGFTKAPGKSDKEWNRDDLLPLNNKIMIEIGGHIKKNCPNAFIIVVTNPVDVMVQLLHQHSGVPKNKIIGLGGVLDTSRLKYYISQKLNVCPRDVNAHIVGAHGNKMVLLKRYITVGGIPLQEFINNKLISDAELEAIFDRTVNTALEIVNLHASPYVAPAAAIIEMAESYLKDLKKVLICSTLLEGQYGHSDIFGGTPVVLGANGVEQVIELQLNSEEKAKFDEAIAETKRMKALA
Sequence of Calcium-dependent protein kinase 1 (Plasmodium falciparum (isolate 3D7)) (P62344 whole entry, looked up): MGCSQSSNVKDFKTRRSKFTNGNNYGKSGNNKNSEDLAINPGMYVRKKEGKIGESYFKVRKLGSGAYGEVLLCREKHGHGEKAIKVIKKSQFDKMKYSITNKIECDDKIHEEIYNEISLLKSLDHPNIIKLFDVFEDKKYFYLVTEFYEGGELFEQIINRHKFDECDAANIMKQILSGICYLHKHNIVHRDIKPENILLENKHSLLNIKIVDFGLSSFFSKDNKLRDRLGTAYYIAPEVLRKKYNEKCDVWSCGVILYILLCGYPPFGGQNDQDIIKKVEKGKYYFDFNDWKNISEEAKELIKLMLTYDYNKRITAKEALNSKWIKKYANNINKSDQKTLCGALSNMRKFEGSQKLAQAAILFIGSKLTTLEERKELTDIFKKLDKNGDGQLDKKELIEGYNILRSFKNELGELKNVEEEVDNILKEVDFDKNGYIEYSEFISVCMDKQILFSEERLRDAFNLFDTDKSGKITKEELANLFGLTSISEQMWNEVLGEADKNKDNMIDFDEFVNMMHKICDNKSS
Sequence of Plasmodium falciparum protein kinase 6 (PK6, PF3D7_1337100) (Q8IDW1 1-305): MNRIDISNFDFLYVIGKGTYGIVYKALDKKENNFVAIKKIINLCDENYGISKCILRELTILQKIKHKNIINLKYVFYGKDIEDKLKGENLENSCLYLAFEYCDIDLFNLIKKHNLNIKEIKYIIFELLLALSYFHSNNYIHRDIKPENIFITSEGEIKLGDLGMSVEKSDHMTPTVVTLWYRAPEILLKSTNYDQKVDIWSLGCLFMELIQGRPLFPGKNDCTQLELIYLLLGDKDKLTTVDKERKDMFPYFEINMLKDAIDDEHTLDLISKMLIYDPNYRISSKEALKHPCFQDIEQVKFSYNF

O=C(Nc1ccnc2ccccc12)NC1CCN(CCc2ccccc2)CC1
active: growth inhibition [4] 100%
inactive: growth inhibition [1] 43% | inhibition [2] 7% | inhibition [3] -3% | outcome [5] | outcome [6] | outcome [7] | outcome [8]

CC(Cc1ccc(CNC(=O)c2ccc(CC(C)NCCc3cccc(Cl)c3)cc2)cc1)NCCc1cccc(Cl)c1 (stereo not given)
inactive: inhibition [3] -2% | outcome [5] | outcome [6] | outcome [7] | outcome [8]
active: growth inhibition [1] 66% | inhibition [2] 99% | growth inhibition [4] 99%

CN(C)Cc1c(O)ccc2[nH]c(-c3ccc(OC(F)(F)F)cc3)nc12
inactive: inhibition [2] 24% | inhibition [3] -3% | outcome [5] | outcome [6] | outcome [7] | outcome [8]
active: growth inhibition [1] 97% | growth inhibition [4] 101%

COC(=O)c1ccc2nc(-c3ccc(C(=O)NCc4ccc(Cl)c(Cl)c4)cc3)[nH]c2c1
active: growth inhibition [4] 95%
inactive: growth inhibition [1] 3% | inhibition [2] 1% | inhibition [3] -2% | outcome [5] | outcome [6] | outcome [7] | outcome [8]

Cc1ccc2c(=O)n(C)c(=O)n(C)c2n1
inactive: growth inhibition [1] -3% | inhibition [2] 15% | inhibition [3] 4% | outcome [5] | outcome [6] | outcome [7] | outcome [8]
active: growth inhibition [4] 98%

CCN1[C@@H](c2ccc(Cl)cc2)[C@@H](CNCc2ccccc2O)C[C@@]1(C)CO
inactive: inhibition [2] 47% | inhibition [3] -3% | outcome [5] | outcome [6] | outcome [7] | outcome [8]
active: growth inhibition [1] 99% | growth inhibition [4] 99%

CCn1c(Sc2ccc([N+](=O)[O-])c(C#N)c2)nnc1-c1cccc(Cl)c1
inactive: growth inhibition [1] 22% | inhibition [2] 8% | inhibition [3] 2% | outcome [5] | outcome [6] | outcome [7] | outcome [8]
active: growth inhibition [4] 89%

O=C(C=Cc1ccc(Cl)c(Cl)c1)NCCCCCN1CCCC(CCCNC(=O)c2ccc3c(c2)OCO3)C1 (stereo not given)
inactive: growth inhibition [1] 4% | inhibition [2] 30% | inhibition [3] 3% | outcome [5] | outcome [6] | outcome [7] | outcome [8]
active: growth inhibition [4] 95%

COc1cccc(CCN(Cc2ccccc2-c2ccc(CNC3CC(C)(C)NC(C)(C)C3)cc2)C(=O)NC2CCCCC2)c1
inactive: inhibition [3] -1% | outcome [5] | outcome [6] | outcome [7] | outcome [8]
active: growth inhibition [1] 99% | inhibition [2] 97% | growth inhibition [4] 103%

CCCNC(=O)C1Cc2c([nH]c3ccc(Br)cc23)C2(CCN(CCc3ccccc3)CC2)N1 (stereo not given)
inactive: growth inhibition [1] 49% | inhibition [2] 16% | inhibition [3] -8% | outcome [5] | outcome [6] | outcome [7] | outcome [8]
active: growth inhibition [4] 99%

CCCCN(CCCC)C(=O)CC(O)c1cc2c(Cl)cc(Cl)cc2c2cc(C(F)(F)F)ccc12 (stereo not given)
active: growth inhibition [1] 68% | growth inhibition [4] 92%
inactive: inhibition [2] -12% | inhibition [3] -2% | outcome [5] | outcome [6] | outcome [7] | outcome [8]

Cc1ccc(NC(=O)c2ccc(CN3CCCN(CC4CCCCC4)CC3)cc2)cc1
active: growth inhibition [4] 93%
inactive: growth inhibition [1] 42% | inhibition [2] 41% | inhibition [3] -3% | outcome [5] | outcome [6] | outcome [7] | outcome [8]

COc1cc2c(cc1COc1ccccc1)CCN1Cc3cc(OC)c(OC)cc3CC21 (stereo not given)
inactive: inhibition [2] -1% | inhibition [3] 2% | outcome [5] | outcome [6] | outcome [7] | outcome [8]
active: growth inhibition [1] 84% | growth inhibition [4] 99%

Cc1cc(C)c(-c2n[nH]c3c2C(c2cccc(Cl)c2)N(Cc2ccco2)C3=O)c(O)c1 (stereo not given)
active: growth inhibition [1] 89% | growth inhibition [4] 96%
inactive: inhibition [2] -3% | inhibition [3] -1% | outcome [5] | outcome [6] | outcome [7] | outcome [8]

O=C(c1ccc(F)cc1)N1CCOC(CCN2CCC(c3ccccc3)CC2)(c2ccc(Cl)c(Cl)c2)C1 (stereo not given)
active: growth inhibition [1] 84% | growth inhibition [4] 88%
inactive: inhibition [2] 29% | inhibition [3] -6% | outcome [5] | outcome [6] | outcome [7] | outcome [8]

Cc1ccccc1C(O)CNc1ccnc(Nc2cccc(C#N)c2)n1 (stereo not given)
inactive: growth inhibition [1] 12% | inhibition [2] 22% | inhibition [3] 0% | outcome [5] | outcome [6] | outcome [7] | outcome [8]
active: growth inhibition [4] 94%

CCN(CC)CCN(Cc1ccc(-c2ccc(C(F)(F)F)cc2)cc1)C(=O)Cn1cc(Cc2cnn(C)c2)c(=O)n2nc(-c3ccccc3)cc12
inactive: inhibition [2] 18% | inhibition [3] -2% | outcome [5] | outcome [6] | outcome [7] | outcome [8]
active: growth inhibition [1] 74% | growth inhibition [4] 100%

CC(C)NCC(=O)Nc1cccc(C(=O)Nc2cccc(C(F)(F)F)c2)c1
active: growth inhibition [1] 89% | growth inhibition [4] 97%
inactive: inhibition [2] 6% | inhibition [3] 4% | outcome [5] | outcome [6] | outcome [7] | outcome [8]

CCCCCCCCS(=O)(=O)NCCCC1CCN(CCCCCNC(=O)C=Cc2ccc(Cl)c(Cl)c2)CC1
active: inhibition [2] 100% | growth inhibition [4] 91%
inactive: growth inhibition [1] 26% | inhibition [3] 6% | outcome [5] | outcome [6] | outcome [7] | outcome [8]

Oc1ccc2ccccc2c1CNC1CCCCCC1
inactive: growth inhibition [1] 33% | inhibition [2] 9% | inhibition [3] 5% | outcome [5] | outcome [6] | outcome [7] | outcome [8]
active: growth inhibition [4] 83%

O=C(/C=C/c1cc(C(F)(F)F)ccc1F)NCCCCCN1CCC(c2c[nH]c3ccccc23)CC1
inactive: growth inhibition [1] 4% | inhibition [2] 39% | inhibition [3] -1% | outcome [5] | outcome [6] | outcome [7] | outcome [8]
active: growth inhibition [4] 88%

CC(C)(C)c1ccc(NC(=O)c2ccc(CN3CCCN(Cc4cccc(F)c4)CC3)cc2)cc1
active: inhibition [2] 51% | growth inhibition [4] 90%
inactive: growth inhibition [1] 8% | inhibition [3] -2% | outcome [5] | outcome [6] | outcome [7] | outcome [8]

O=C(NCC1CCN(Cc2cccc(C(F)(F)F)c2)C1)c1cc(-c2cccc(F)c2)cs1 (stereo not given)
active: growth inhibition [4] 87%
inactive: growth inhibition [1] 5% | inhibition [2] 19% | inhibition [3] -3% | outcome [5] | outcome [6] | outcome [7] | outcome [8]

CCc1nc2nc(C)cc(Nc3ccc4c(c3)OCCO4)n2n1
inactive: inhibition [2] 8% | inhibition [3] -1% | outcome [5] | outcome [6] | outcome [7] | outcome [8]
active: growth inhibition [1] 55% | growth inhibition [4] 88%

Oc1ccc(CCNc2nc(NCc3ccccc3Oc3ccc(C(F)(F)F)cc3)nc(N3CCNCC3)n2)cc1
inactive: growth inhibition [1] 2% | inhibition [2] 26% | inhibition [3] 0% | outcome [5] | outcome [6] | outcome [7] | outcome [8]
active: growth inhibition [4] 86%

Cc1cccc2[nH]c(-c3ccc(-c4ccc(NC(=O)C(C)CN5CCN(C)CC5)cc4)s3)nc12 (stereo not given)
inactive: inhibition [2] 17% | inhibition [3] -2% | outcome [5] | outcome [6] | outcome [7] | outcome [8]
active: growth inhibition [1] 99% | growth inhibition [4] 101%

C=CCN1Cc2c(O)cccc2C(c2ccc(O)c(O)c2)C1 (stereo not given)
active: growth inhibition [4] 97%
inactive: growth inhibition [1] 6% | inhibition [2] -5% | inhibition [3] 0% | outcome [5] | outcome [6] | outcome [7] | outcome [8]

Nc1ccc(-c2nc3ccc(Cc4ccc5nc(-c6ccc(N)cc6)[nH]c5c4)cc3[nH]2)cc1
active: growth inhibition [1] 96% | growth inhibition [4] 100%
inactive: inhibition [2] 47% | inhibition [3] 2% | outcome [5] | outcome [6] | outcome [7] | outcome [8]

COCCNCC(O)Cn1c2ccc(Cl)cc2c2cc(Cl)ccc21 (stereo not given)
active: growth inhibition [1] 74% | growth inhibition [4] 95%
inactive: inhibition [2] 15% | inhibition [3] 0% | outcome [5] | outcome [6] | outcome [7] | outcome [8]

Cn1cccc1C(=O)C(=O)Nc1cccc(-c2ccc(-c3nc4ccc(C(F)(F)F)cc4[nH]3)cc2)c1
inactive: growth inhibition [1] 27% | inhibition [3] -7% | outcome [5] | outcome [6] | outcome [7] | outcome [8]
active: inhibition [2] 62% | growth inhibition [4] 94%

O=C1OC2(CCN(Cc3cccc(-c4ncc[nH]4)c3)CC2)CN1CCNCc1ccccc1
inactive: growth inhibition [1] -1% | inhibition [2] -8% | inhibition [3] -1% | outcome [5] | outcome [6] | outcome [7] | outcome [8]
active: growth inhibition [4] 94%

CNC(=O)c1cnc(Nc2ccc(OCC(O)CN(C)C)cc2)nc1Nc1cccc(OC(C)C)c1 (stereo not given)
inactive: inhibition [2] 21% | inhibition [3] 1% | outcome [5] | outcome [6] | outcome [7] | outcome [8]
active: growth inhibition [1] 100% | growth inhibition [4] 103%

COc1cc2nc(N3CCN(C(=O)c4cccc(I)c4)CC3)nc(N)c2cc1OC
active: growth inhibition [4] 88%
inactive: growth inhibition [1] 26% | inhibition [2] 11% | inhibition [3] 2% | outcome [5] | outcome [6] | outcome [7] | outcome [8]

O=C(C=Cc1ccc(Cl)c(Cl)c1)NCCCCCN1CCC(CCCNS(=O)(=O)c2ccc(Br)cc2)CC1
inactive: growth inhibition [1] 25% | inhibition [3] -5% | outcome [5] | outcome [6] | outcome [7] | outcome [8]
active: inhibition [2] 74% | growth inhibition [4] 93%

COc1ccc(CCn2c(=N)c(C(=O)NCc3cccnc3)cc3c(=O)n4ccccc4nc32)cc1
active: growth inhibition [4] 98%
inactive: growth inhibition [1] 5% | inhibition [2] 16% | inhibition [3] -2% | outcome [5] | outcome [6] | outcome [7] | outcome [8]

O=C(Nc1cccc(CN2CCCN(Cc3ccc(O)cc3)CC2)c1)c1ccc(Br)cc1
inactive: inhibition [2] 19% | inhibition [3] -2% | outcome [5] | outcome [6] | outcome [7] | outcome [8]
active: growth inhibition [1] 54% | growth inhibition [4] 94%

COc1ccccc1C1CCN(C2CCC(NC(=O)/C=C/c3cc(F)cc(C(F)(F)F)c3)CC2)CC1 (stereo not given)
active: growth inhibition [1] 57% | inhibition [2] 92% | growth inhibition [4] 98%
inactive: inhibition [3] -1% | outcome [5] | outcome [6] | outcome [7] | outcome [8]

c1ccc(-c2ccc3c(Nc4ccc5[nH]ccc5c4)ccnc3c2)nc1
active: growth inhibition [1] 78% | growth inhibition [4] 91%
inactive: inhibition [2] 11% | inhibition [3] -7% | outcome [5] | outcome [6] | outcome [7] | outcome [8]

CCN(CCCN1CCCCC1)c1cc(C)nc(Nc2ccc(C)cc2C)n1
active: growth inhibition [4] 91%
inactive: growth inhibition [1] 35% | inhibition [2] 33% | inhibition [3] 6% | outcome [5] | outcome [6] | outcome [7] | outcome [8]

CC1(C)N=C(N)N=C(N)N1OCCSCCON1C(N)=NC(N)=NC1(C)C
inactive: inhibition [2] 34% | inhibition [3] -4% | outcome [5] | outcome [6] | outcome [7] | outcome [8]
active: growth inhibition [1] 81% | growth inhibition [4] 95%
